# MEX-5 binding – MEX-5 zinc finger RNA-binding disruptors – biochemical, C. elegans, fluorescence polarization, MLPCN library, primary screen; Zinc finger protein mex-5 (Caenorhabditis elegans), Q9XUB2; MEX-5/FITC-TCR2 RNA binding; active compounds read low; activity score (negative = inhibition of binding), % at 10 µM; hit rate 0.38% among 300,000; AID 1832, 2009;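 active = inhibition past about -25% in most replicates, and total fluorescence under double the plate's negative control median, limit read from the data; inconclusive = replicates evenly split on the limit, or fluorescence at least double controls; inactive = too little inhibition in most replicates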;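 also: 0% = DMSO and -100% = 5 µM competing unlabeled TCR2 RNA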
# GLD-1 RNA inh – GLD-1/TGE RNA complex disruptors, primary screen, biochemical, fluorescence polarization. Female germline-specific tumor suppressor gld-1 (Caenorhabditis elegans), Q17339. purified GLD-1 + fluorescein TGE RNA. inhibition, % at 5.96 µM. hit rate 0.44% among 320,000;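 active = percent inhibition above a per-plate cutoff, the plate mean of test compounds plus 3 SD, cut at about 30% in these data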;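 also: 0% = DMSO wells with GLD-1 and probe and 100% = wells lacking GLD-1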
# EBV gp42 block – Epstein-Barr virus gp42 inhibitors, primary screen, biochemical, uHTS, fluorescence polarization. Glycoprotein 42 (Epstein-Barr virus (strain AG876)), Q1HVG2. Fluorescence polarization binding assay, mP read-out. inhibition, % (tested at 21.74 µM). hit rate 0.42% among 220,000. AID 1085, 2008; in the data active = inhibition above about 50%
# Target sequence (Q1HVG2 whole entry, looked up): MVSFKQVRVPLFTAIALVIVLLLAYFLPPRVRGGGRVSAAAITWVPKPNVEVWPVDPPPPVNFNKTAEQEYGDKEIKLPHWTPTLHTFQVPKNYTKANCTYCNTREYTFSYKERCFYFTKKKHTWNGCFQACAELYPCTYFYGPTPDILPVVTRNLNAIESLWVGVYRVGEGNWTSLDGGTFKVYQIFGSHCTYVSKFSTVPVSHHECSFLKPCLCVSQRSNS
# BCLXL inh – inhibitors of human Bcl-xL, primary screen, biochemical, fluorescence polarization, HTS | Bcl-2-like protein 1 (Homo sapiens), Q07817 | GST-Bcl-xL / FITC-Bim BH3 peptide fluorescence polarization | inhibition, % at 10.9 µM | hit rate 0.7% among 320,000;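 active = inhibition above the mean of all tested compounds plus 3 SD, cutoff set per campaign, cut at about 30% in these data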;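 also: 0% = DMSO wells and 100% = unlabeled Bim-BH3 peptide competitor; inhibitors lower millipolarization by displacing the labeled peptide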
# Target sequence (Q07817 whole entry, looked up): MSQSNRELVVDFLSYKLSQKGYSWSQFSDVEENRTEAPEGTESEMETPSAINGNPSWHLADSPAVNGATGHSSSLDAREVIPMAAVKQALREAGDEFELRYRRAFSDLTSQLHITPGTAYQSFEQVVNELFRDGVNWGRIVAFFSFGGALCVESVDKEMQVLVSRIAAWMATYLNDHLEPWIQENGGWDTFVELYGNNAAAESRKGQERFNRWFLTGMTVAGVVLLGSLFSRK
# eLon inh – inhibitors of E. coli Lon protease, primary screen, biochemical, fluorescence polarization; AID 602123, 2011; inhibition, % at 7.94 µM; P0A9M0; purified E. coli Lon protease; hit rate 0.42% among 360,000; in the data active = inhibition above about 13%, passing the limit was not always enough;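 also: 0% = enzyme with probe and DMSO and 100% = no enzyme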
# The depositor's hits bear a star; u = inconclusive; x = no result shown. An excerpt weighted towards active compounds, which were near 1.3% of everything screened.
SMILES,MEX-5 binding,GLD-1 RNA inh,EBV gp42 block,BCLXL inh,eLon inh
Cc1ccc2c(nc3s/c(=C\c4ccc(-c5ccccc5C(=O)O)o4)c(=O)n32)c1C,-10.5,-31.1,x,-16.4,-91.6
C=CCN1C=C2C(=O)C(C)(OC(=O)CCC(=O)OC)C(=O)C(Br)=C2C=C1c1ccc(OC)cc1 (stereo unspecified),-27.9*,27.6,28.1,70.9*,-0.2
CCOc1ccc(NC(=S)N2CCN(S(=O)(=O)c3ccc(OC)cc3)CC2)cc1,-3.0,x,x,x,7.2
Cc1nc(NC(=O)c2cc3ccccc3o2)ccc1Br,-2.7,1.2,x,-2.6,-5.7
NS(=O)(=O)c1ccc(-c2ccc(/C=C3\NC(=S)NC3=O)o2)cc1,-64.9*,-77.1,x,-93.4,-167.6
COc1cc(SC)ccc1C(=O)Nc1cccc(S(=O)(=O)NC2=NCCCCC2)c1,0.3,165.0*,x,4.7,8.1
Cc1ccc2nc(Cc3ccc(N)cc3)[nH]c2c1,4.6,4.7,-5.6,-0.8,-3.4
Nc1ncnc(NNC(=O)CNC(=O)c2c(F)cccc2Cl)c1[N+](=O)[O-],-65.7*,-1.4,-5.8,5.8,5.0
O=C(/C(=C(\[O-])c1ccccc1)[n+]1ccc2ccccc2c1)c1ccc([N+](=O)[O-])cc1,-0.4,1.5,-5.8,8.7,0.0
O=C(O[C@@H]1OC2COC(=O)c3cc(O)c(O)c(O)c3-c3c(cc(O)c(O)c3O)C(=O)O[C@@H]([C@H]1O)[C@@H]2O)c1cc(O)c(O)c(O)c1,-67.3*,15.5,-14.3,61.8*,32.8*
CCOC(=O)c1c(NC(=O)COC(=O)C2CC2C)sc(C)c1C (stereo unspecified),0.6,1.9,-12.9,7.3,-1.9
CC(C)(C)c1ccc(C(=O)Nc2cccc3c(=O)[nH][nH]c(=O)c23)cc1,-0.8,46.0*,93.0*,28.6,16.4
CCCn1c(SCC(=O)N(C)CC(=O)Nc2ccc(Cl)cc2)n[nH]c1=O,x,-0.2,x,-9.2,-18.4
CCOC(=O)c1c2c3c(cccc3[nH]c1=O)C(=O)c1ccccc1-2,-5.6,21.5,14.3,53.6*,-2.1
COc1ccc(NC(=O)COc2cccc(C(F)(F)F)c2)cn1,1.7,61.4*,x,71.1*,10.8
N=c1c(S(=O)(=O)c2ccccc2)cc2c(=O)n3ccccc3nc2n1Cc1cccnc1,-42.5*,-3.9,x,6.8,0.6
COc1ccccc1C(=O)NCC(=O)NNc1ncnc(N)c1[N+](=O)[O-],-2.8,-7.2,-17.4,9.2,x
NS(=O)(=O)c1ccc(N=Nc2c(=O)[nH]n3c(=O)c4c([nH]c23)CCCC4)cc1,-83.5*,-3.4,8.1,8.0,-3.1
CN(CC(=O)Nc1ccc(F)cc1)C(=O)c1cc(-c2cccs2)nn1-c1ccccc1,x,x,x,x,3.4
CCOC(=O)c1c(C)oc2c1c(C=NCC1CCCO1)c(O)c1ccccc12 (stereo unspecified),x,x,-20.2,x,29.1
CCOc1ccc(S(=O)(=O)c2c[nH]c3ccc(C)cc3c2=O)cc1,0.3,19.4,x,40.5*,-8.6
CC(=O)C[C@H](O)CC(=O)[C@@H]1OC(=O)CCCCC/C=C/Cc2ccccc21,x,1.1,x,x,-8.7
O=C(C1CCN(S(=O)(=O)c2ccc(Cl)cc2)CC1)N1CCC1,-2.1,2.4,x,5.4,-8.6
CCc1nnc(NC(=O)CCC(=O)N2CCC(Cc3ccccc3)CC2)s1,0.6,1.7,x,0.1,0.1
Cc1nonc1C(=O)N/N=C/c1ccc(O)c(O)c1,-5.3,-8.8,-24.6,1.8,4.2
O=C(Nc1ccc([N+](=O)[O-])cc1)N1CCCCC1,2.1,5.2,-2.8,1.1,2.5
COc1ccc(C2C=C(c3ccc(Cl)cc3)Nc3nc(NC(C)=O)nn32)cc1 (stereo unspecified),x,118.8*,106.3*,138.9*,x
Cn1nnnc1SCC(=O)Nc1ccccc1N1CCCCC1,1.0,-1.9,139.7*,-3.2,-3.4
CCC(C)Oc1nc2c(c(=O)n(C)c(=O)n2C)n1C (stereo unspecified),1.1,-3.8,-12.5,6.8,9.4
CCOC(=O)C1=C(COC(=O)/C=C/c2ccc(OC)cc2OC)NC(=O)NC1C (stereo unspecified),-2.5,2.2,x,7.5,3.2

# Bioassay records (PubChem)
